A selection: hits, their analogues and other compounds. The true share with any hit is near 6.2%.
ATXN viability: reduces viability in counter-screen for ATXN expression inhibitors | S2 cells (HEK-293 line with an ATXN2-luciferase reporter) viability, CellTiter-Fluor protease fluorescence, 24 h | Potency, µM (top dose mostly 56.7 µM), most hits filed as cytotoxic | actives 0.49% (n = 400,000); further: nearly all actives have a fitted effect of over 40% in size
KB-V1 cytotox: KB-V1 MDR subline cytotoxicity | KB-V1 MDR cells viability, CellTiter-Glo, 72 h | Potency, µM (highest dose often 46.1 µM), most hits filed as cytotoxic | actives 3.4% (n = 400,000) | AID 1347076; further: nearly all actives have a fitted effect of over 60% in size
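Cells of the MDR subline KB-V1 are plated, dosed with compound at multiple concentrations, and incubated 72 h at 37 degrees C; CellTiter-Glo is then added and luminescence read after 10 min.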
HT1080 IDH1KD tx: toxicity to HT-1080 IDH1 knockdown cells (counter line). HT-1080 IDH1 knockdown viability, ATP luminescence, 48 h. Potency, µM (top dose mostly 46.1 µM), usual class: cytotoxic. actives 2% (n = 360,000). AID 686971
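Cytotoxicity counter-line: IDH1KD HT-1080, 48 h, CellTiter-Glo. Curves classed by r2, magnitude and activity.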
KB-3-1 tox: KB-3-1 parental cell cytotoxicity; actives 1.4% (n = 400,000); Potency, µM (top dose mostly 46.1 µM), actives largely listed as cytotoxic; AID 1347075; KB-3-1 viability, CellTiter-Glo ATP luminescence, 72 h; further: nearly all actives have a fitted effect of over 60% in size
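Viability of parental KB-3-1 cells, measured by CellTiter-Glo luminescence, followed a 72 h incubation at 37 °C with pinned compounds in phenol-red-free DMEM containing 10% FBS.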
HT1080NT lethal: kills 2HG-producing HT-1080-NT fibrosarcoma cells; HT-1080-NT fibrosarcoma viability, CellTiter-Glo ATP luminescence, 48 h; Potency, µM (highest dose often 46.1 µM), most hits filed as cytotoxic; actives 1.6% (n = 360,000);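 further: NT is the 2HG producing partner of a matched IDH1 knockdown line; nearly all actives have a fitted effect of over 55% in size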
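Read-out is CellTiter-Glo luminescence after 10 minutes at room temperature, following 48 hours' compound treatment of HT-1080-NT cells (750 cells/well, RPMI, 5% FBS, 37 degrees C).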
ATXN2 expr inh: ATXN2 expression inhibition; HEK-293 ATXN2-luciferase reporter, luminescence, 24 h; Potency, µM (doses to about 57 µM), usual class: inhibitors; actives 0.72% (n = 360,000); further: nearly all actives have a fitted effect of over 55% in size
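qHTS (up to 57 uM final) was run with 24 h compound exposure of reporter cells at 37 °C. Each well was multiplexed: SteadyGlo luminescence measured ATXN2-luciferase expression after a fluorogenic Gly-Phe-AFC viability readout (25 uM final).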
Hits are given with their value; - = inactive; ? = inconclusive; . = no result given; [ ] = another dose, or the depositor's remark. The call rests on the fitted dose curve; in most records, active means well fitted curve in the direction sought with a large enough effect; inconclusive means small, poorly fitted or top-dose-only effect, or another doubt; inactive means no such curve, though single readings can be large; an effect the other way counts as inactive or inconclusive.

SMILES | ATXN viability | KB-V1 cytotox | HT1080 IDH1KD tx | KB-3-1 tox | HT1080NT lethal | ATXN2 expr inh
O=C(C[n+]1ccncc1)c1ccc2ccccc2c1 | . | - | . | ? | . | .
Cc1nc(NCc2ccccn2)c2c3c(sc2n1)CCCC3 | - | - | - | - | - | -
CS(=O)(=O)N(CC(=O)Nc1ccccc1Sc1ccccc1)C1CCCCC1 | - | 5.8µM | ? | ? | ? | -
Cc1nc(Sc2ccccc2)c(C#N)c(C)c1[N+](=O)[O-] | - | ? | ? | - | - | -
Cc1ccc(S(=O)(=O)N(CC(=O)Nc2ccc(Cl)c([N+](=O)[O-])c2)C2CCCCC2)cc1 | - | 4.6µM | - | ? | - | -
Cc1c(NC(=O)c2nn3c(c2Br)NC(c2ccccc2)CC3C(F)(F)F)c(=O)n(-c2ccccc2)n1C (stereo not given) | - | 16µM | - | - | - | -
CCCN1CNc2c(c(=O)[nH]c(=S)n2CCc2c(C)cccc2C)C1 | . | . | - | . | - | .
NC(Cc1ccc(C(F)(F)F)cc1)c1csc(Nc2nccc(C(F)(F)F)n2)n1 (stereo not given) | - | 23.1µM | ? | ? | ? | ?
CN(C(=O)CSc1nnc(-c2ccc([N+](=O)[O-])cc2)o1)c1ccccc1 | - | - | . | - | . | -
COc1cc2ccccc2cc1C(=O)Nc1ccccc1N1CCN(S(C)(=O)=O)CC1 | - | 4.11µM | - | - | - | -
Cc1ccccc1OCC(=O)Nc1cc(C)c(O)c(-c2nc3ccccc3o2)c1 | . | - | . | - | . | .
O=C(Nc1ccc(F)cc1Cl)C1Cc2ccccc2N1C(=O)c1ccccc1 (stereo not given) | - | - | . | - | . | -
O=C(CN1CCC(C(=O)c2ccc(Cl)cc2)CC1)Nc1ccc2c(c1)OCCO2 | - | 9.2µM | ? | ? | ? | -
Cc1ccc(NC(=O)C2CCN(C(=O)c3cnn(-c4ccccc4)c3-n3cccc3)CC2)cc1 | - | - | . | ? | . | -
Cc1cc2ccc3ccccc3c2cc1CN(C)C | - | - | 18µM | - | 33µM | -
CN(CC(O)CON=C1c2ccccc2-c2ccccc21)S(=O)(=O)c1ccc(Br)cc1 (stereo not given) | - | 18µM | ? | ? | ? | ?
COc1ccc(NC(=O)CCc2ccccc2)cc1NC(=O)c1ccco1 | - | 7.3µM | - | - | - | -
Cc1cc(C)cc(-n2c(C)nc3cc(C(=O)NCc4ccc(F)cc4)ccc32)c1 | ? | - | . | - | . | ?
Cc1cccc(C2NC(=O)c3ccccc3N2)c1 (stereo not given) | - | ? | ? | 13µM | ? | -
C(=C\c1ccccc1)/CN1CCN(C(c2nnnn2Cc2ccccc2)C2CC2)CC1 (stereo not given) | ? | ? | ? | - | 18.4µM | -
Cc1nn(C)cc1CN1CCOc2ccc(CN3CCC(Oc4cccnc4)CC3)cc2C1 | - | . | . | . | . | .
Cc1cccc(NC(=O)C(NS(=O)(=O)c2ccc3c(c2)oc(=O)n3C)C(C)C)c1 (stereo not given) | ? | - | . | - | . | -
Cc1nn2c(=O)cc(COc3ccc(/C=C(\C#N)C(=O)Nc4ccccc4)cc3Cl)nc2s1 | - | ? | . | - | . | -
Cc1sc2ncnc(N3CCC(C(=O)Nc4ccc(Br)cc4Br)CC3)c2c1C | - | 5.8µM | - | ? | - | -
CCOc1ccc(-c2nnc(SCC(=O)Nc3cc(C)ccc3OC)o2)cc1 | - | - | . | - | . | -
SMILES | ATXN viability | KB-V1 cytotox | HT1080 IDH1KD tx | KB-3-1 tox | HT1080NT lethal | ATXN2 expr inh
Brc1ccc(CSc2nnc(Cc3c[nH]c4ccccc34)o2)cc1 | - | 18µM | - | - | - | -
Cc1cc(-n2c(SCC(=O)Nc3ccc(Br)cc3)nc3n[nH]c(C)c3c2=N)ccc1Cl | ? | - | - | ? | - | -
O=C(O)c1ccc2nc(-c3ccccc3)sc2c1 | - | - | - | - | - | 8.9µM
Cc1cccc(C(=O)NNC(=O)c2c(O)c3ccccc3n(C)c2=O)c1 | - | ? | ? | - | ? | -
COc1ccc(-c2cnnc(N/N=C/c3ccc(-c4ccc([N+](=O)[O-])cc4)o3)n2)cc1 | ? | 18µM | ? | 4.6µM | - | ?
O=C(NCC1(N2CCOCC2)CCCCCC1)c1cnn(-c2nccc(-c3ccco3)n2)c1C1CC1 | - | . | . | . | . | .
COc1cc(/C=C/c2ccc3cccc([N+](=O)[O-])c3n2)ccc1OCC(=O)O | - | - | - | - | - | .
N#C/C(=C/c1ccc(N2CCCCC2)o1)C(=O)Nc1ccc2ccccc2c1 | - | ? | ? | - | - | .
O=P(Cc1ccccc1)(c1ccccc1)c1ccccc1 | ? | ? | - | - | - | -
CCCCCCOC(=O)Nc1ccc(S(=O)(=O)Nc2cccc([N+](=O)[O-])c2)cc1 | - | 21µM | - | - | - | -
O=C1N/C(=C\c2ccc(N3CCOCC3)c(F)c2)C(=O)N1Cc1ccccc1 | ? | - | 18.4µM | - | ? | ?
Cc1c(C(=O)NCc2ccc3c(c2)OCCO3)sc(=O)n1Cc1ccc2c(c1)OCO2 | - | ? | - | - | - | -
O=C(CSCc1c(Cl)cccc1Cl)Nc1ccc2c(c1)OCCO2 | - | 10µM | - | ? | - | -
C=C(C(=O)O)c1ccc2ccccc2c1 | . | - | . | - | . | .
O=C(OCc1cc(=O)n2nc(-c3cccs3)sc2n1)c1ccccc1Cl | - | - | . | - | . | -
c1ccc2cc(CNCc3cccc4ccccc34)ccc2c1 | - | - | 23.1µM | - | ? | -
CCOC(=O)C1(S(=O)(=O)c2ccc(Cl)cc2)CCN(Cc2ccc(C)cc2)CC1 | - | 20.6µM | ? | ? | ? | -
CC(C)=NNc1ncnc2nc[nH]c12 | - | 7.31µM | ? | ? | - | -
COCC1CCCN(Cc2ccc3c(c2)CN(C(=O)c2cn4ccc(C)cc4n2)CCO3)C1 (stereo not given) | - | . | . | . | . | .
COc1ccc(C(=O)Nc2nc(C)cc(C)n2)cc1[N+](=O)[O-] | - | - | - | - | - | -
Cc1ccc2c(=O)cc(C(=O)Nc3ccc(S(=O)(=O)N4CCCCC4)cc3)oc2c1 | - | - | . | - | . | -
CN(C)CC(C)(O)c1ccc2c(c1)CN(Cc1cccn1-c1ncccn1)CCO2 (stereo not given) | - | . | . | . | . | .
CCC(=O)N1CCc2cc(Br)cc(S(=O)(=O)N3CCCC(C(=O)Nc4ccc(C)c(F)c4)C3)c21 (stereo not given) | - | - | . | - | . | -
O=C(OCn1ncc(Cl)c(Cl)c1=O)c1ccccc1Cl | . | ? | 5.8µM | 3.7µM | 7.3µM | ?
COc1cc(C(=S)N2CCN(c3cccc(Cl)c3)CC2)ccc1O | - | ? | 16µM | 8.2µM | ? | -
CCc1nc2c(OCc3cc(Cl)cc(Cl)c3)cccn2c1N(C)C(=O)Nc1ccccc1OC | - | 21µM | ? | ? | ? | -

Screening results from PubChem.
